Experimental data published in PubChem BioAssay (EPA / NIEHS).
Active and inactive are the calls of the source. How the source made its calls: active means hit-call score of the fitted dose curve at least 0.9, where 1 is the maximum; inactive means score below 0.9.

Each compound was assayed on Intercellular Adhesion Molecule 1 (ICAM1), ICAM1 (gene 3383) (assay: BSK_KF3CT_ICAM1: BioMAP Diversity Plus: KF3CT Assay for Intercellular Adhesion Molecule 1 (ICAM1) Biomarker Activity (AID 2283067)). Settings: primary human keratinocytes with fibroblasts; actives raise or lower the signal.
Protocol: BSK_KF3CT is a cell-based, multiplexed-readout assay that uses keratinocytes and foreskin fibroblasts, a human skin primary cell co-culture, with measurements taken at 24 hours after chemical dosing in a 96-well plate.BSK_KF3CT_ICAM1 is an assay component measured in the BSK_KF3CT assay. It measures ICAM-1 antibody related to regulation of gene expression using ELISA technology.Data from the assay component BSK_KF3CT_ICAM1 was analyzed into 1 assay endpoint. This assay endpoint, BSK_KF3CT_ICAM1, was analyzed with bidirectional fitting relative to DMSO as the negative control and baseline of activity. Using a type of binding reporter, gain or loss-of-signal activity can be used to understand changes in the signaling as they relate to the gene ICAM1. Furthermore, this assay endpoint can be referred to as a primary readout, because this assay has produced multiple assay endpoints where this one serves a signaling function. To generalize the intended target to other relatable targets, this assay endpoint is annotated to the cell adhesion molecules intended target family, where the subfamily is Immunoglobulin CAM.
The levels of cell surface (or secreted, indicated by the prefix "s") biomarker endpoints were measured by ELISA. Overt cytotoxicity to cells in confluent adherent cultures (all systems other than the BT system) was assessed by measuring total protein levels using sulforhodamine B (SRB) staining in parallel cultures at the time of biomarker measurements, indicated as SRB endpoints. For proliferation assays for adherent cell types, individual cell types are cultured at sub-confluence and relative cell numbers quantified by SRB staining at time points optimized for each system (48 h: 3C and CASM3C systems; 72 h: BT and HDF3CGF systems; 96 h: SAg system). SRB was performed by staining cells with 0.1% SRB after fixation with 10% TCA and reading wells at 560 nm.Viability and proliferation of PBMC (T cells) was quantified by Alamar Blue reduction for the SAg and BT systems. For PBMC viability (referred to as PBMC Cytotoxicity within the assay endpoint names), cells were plated (75,000/well in a 96-well plate) and then chemical samples added for 1 h before addition of activators, SEB and TSST-1 (20 ng/mL final concentration each). Cells were incubated for 90 h. Then, Alamar Blue (20 uL/well) (Invitrogen, Cat DAL1100) was added for 6 h, and the plates were read with a fluorescence microplate reader at 546/580 nm (excitation/emission). For PBMC proliferation, cells were plated and activated as above but incubated for only 16 h prior to addition of Alamar Blue. Plates were read after 6 h.

**Q.** With `C=CCCCCCCCCC(=O)O` as the compound, how does the outcome read?
**A.** The outcome was “inactive”.

**Q.** Which outcome does the source give for `CCOC(=O)CC(CC(=O)OCC)(OC(C)=O)C(=O)OCC` here?
**A.** The outcome was “inactive”.

**Q.** Which outcome does the source give for `CC(C)CCCCCCCOC(=O)CCCCC(=O)OCCCCCCCC(C)C` here?
**A.** The outcome was “inactive”.

**Q.** Which AC50 does the source give for `O=C(OC[C@H]1O[C@@H](OC(=O)c2cc(O)c(O)c(OC(=O)c3cc(O)c(O)c(O)c3)c2)[C@H](OC(=O)c2cc(O)c(O)c(OC(=O)c3cc(O)c(O)c(O)c3)c2)[C@@H](OC(=O)c2cc(O)c(O)c(OC(=O)c3cc(O)c(O)c(O)c3)c2)[C@@H]1OC(=O)c1cc(O)c(O)c(OC(=O)c2cc(O)c(O)c(O)c2)c1)c1cc(O)c(O)c(OC(=O)c2cc(O)c(O)c(O)c2)c1` here?
**A.** Its AC50 is 4.39 µM (active).

**Q.** For `Nc1ccc(Nc2ccccc2)cc1`, which outcome is on record?
**A.** Its outcome is “inactive”.

**Q.** With `CCCCCCCCCCCCc1ccccc1` as the compound, how does the outcome read?
**A.** Its outcome is “inactive”.

**Q.** Which outcome does the source give for `CCn1nc(Cc2ccccc2)cc1C1CCN(C[C@H]2C[C@H](N(C)[C@@H](C(=O)O)C(C)C)C[C@@H]2c2cccc(F)c2)CC1` here?
**A.** The outcome was “inactive”.

**Q.** `CC[C@H]1CC[C@H](NCc2cc3c(cc2OC)[C@H]2C[C@H]2C(=O)N3C)[C@H](c2ccccc2)N1` was tested. Which outcome did it give?
**A.** The outcome was “inactive”.

**Q.** With `CCC(C)(C)C(=O)O[C@H]1C[C@@H](C)C=C2C=C[C@H](C)[C@H](CC[C@@H]3C[C@@H](O)CC(=O)O3)[C@H]21` as the compound, how does the AC50 read?
**A.** Its AC50 is 31.2 µM (active).

**Q.** Which outcome does the source give for `CCCCC(CC)COC(=O)c1ccc(C(=O)OCC(CC)CCCC)cc1` (stereo not given) here?
**A.** The outcome was “inactive”.

**Q.** `CC(C)c1cccc(C(C)C)c1N1C(=O)c2ccc(O)cc2C1=O` was tested. Which outcome did it give?
**A.** The outcome was “inactive”.

**Q.** For `CCCCCCCCO`, which outcome is on record?
**A.** Its outcome is “inactive”.

**Q.** Which outcome does the source give for `O=C1OC(=O)C2C3C=CC(C3)C12` (stereo not given) here?
**A.** The outcome was “inactive”.

**Q.** For `CC(O)CN(CCN(CC(C)O)CC(C)O)CC(C)O` (stereo not given), which outcome is on record?
**A.** The outcome was “inactive”.

**Q.** How did the outcome turn out when `NC(=O)NO` was run?
**A.** Its outcome is “inactive”.

**Q.** For `CCOc1cccc(-n2cc(C(=O)N3CCN(c4cc(C(=O)O)c5ccccc5c4)CC3)nc2-c2ccc(C)cc2)c1`, which AC50 is on record?
**A.** The AC50 was 30.5 µM (active).

**Q.** For `COC(=O)c1ccccc1O`, which outcome is on record?
**A.** The outcome was “inactive”.

**Q.** `O=c1n(CC2CO2)c(=O)n(CC2CO2)c(=O)n1CC1CO1` (stereo not given) was tested. Which outcome did it give?
**A.** The outcome was “inactive”.

**Q.** For `O=C(O)c1cc(N=Nc2ccc(S(=O)(=O)Nc3ccccn3)cc2)ccc1O`, which outcome is on record?
**A.** The outcome was “inactive”.

**Q.** For `CC1(C)C(=O)N(Br)C(=O)N1Br`, which outcome is on record?
**A.** The outcome was “inactive”.

**Q.** `COC(=O)CC(=O)OC` was tested. Which outcome did it give?
**A.** Its outcome is “inactive”.

**Q.** How did the outcome turn out when `COc1ccc(/C=C/S(=O)(=O)NC(=O)c2ccc(C)cc2Cl)cc1` was run?
**A.** The outcome was “inactive”.

**Q.** `CC(C)=CCC/C(C)=C\CO` was tested. Which outcome did it give?
**A.** Its outcome is “inactive”.

**Q.** For `CCCN(C1CCN(C(=O)C2CCNCC2)CC1)[C@@H]1CCc2ccc(OC)cc2C1`, which outcome is on record?
**A.** The outcome was “inactive”.

**Q.** With `Cc1ccc(O)cc1` as the compound, how does the outcome read?
**A.** The outcome was “inactive”.

**Q.** Which outcome does the source give for `CC1=CC(=O)CC(C)(C)C1` here?
**A.** Its outcome is “inactive”.

**Q.** How did the outcome turn out when `CNCc1ccc(NC(=O)c2c[nH]c3c2C(=O)CCC3)cc1` was run?
**A.** The outcome was “inactive”.

**Q.** How did the outcome turn out when `CNS(=O)(=O)c1cc(C(=O)N2CCC(CCN3C4CCC3CC(n3c(C)nc5ccccc53)C4)(c3cccc(F)c3)CC2)c(Cl)cc1F` (stereo not given) was run?
**A.** Its outcome is “inactive”.

**Q.** For `Cc1ccc(C)c(O)c1`, which outcome is on record?
**A.** The outcome was “inactive”.

**Q.** With `Nc1cccc(N)c1` as the compound, how does the outcome read?
**A.** Its outcome is “inactive”.

**Q.** With `O=C1CCC(N2C(=O)c3ccccc3C2=O)C(=O)N1` (stereo not given) as the compound, how does the outcome read?
**A.** Its outcome is “inactive”.

**Q.** Which outcome does the source give for `CC(C)=CCCC(C)CCO` (stereo not given) here?
**A.** The outcome was “inactive”.

**Q.** `C[C@](N)(Cc1ccc(O)c(O)c1)C(=O)O` was tested. Which outcome did it give?
**A.** The outcome was “inactive”.

**Q.** How did the outcome turn out when `Fc1ccccc1[C@@H](F)COC1CCC(Nc2ncnc3[nH]ncc23)CC1` (stereo not given in full) was run?
**A.** The outcome was “inactive”.

**Q.** With `Nc1nc2ncc(CNc3ccc(C(=O)N[C@@H](CCC(=O)O)C(=O)O)cc3)nc2c(=O)[nH]1` as the compound, how does the outcome read?
**A.** Its outcome is “inactive”.

**Q.** `O=C(O)c1cccc(Oc2ccccc2)c1` was tested. Which outcome did it give?
**A.** The outcome was “inactive”.

**Q.** How did the outcome turn out when `CC/C(=C\C(=N/O)C(N)=O)C(C)[N+](=O)[O-]` (stereo not given) was run?
**A.** The outcome was “inactive”.

**Q.** `CN(C)c1ccc(Cc2ccc(N(C)C)cc2)cc1` was tested. Which outcome did it give?
**A.** Its outcome is “inactive”.

**Q.** `Clc1nc(Cl)c(Cl)c(Cl)c1Cl` was tested. Which outcome did it give?
**A.** The outcome was “inactive”.

**Q.** For `CN(C)c1ccc(N=NS(=O)(=O)O)cc1`, which outcome is on record?
**A.** The outcome was “inactive”.
